Common to all, as to format: functional
The target in experiment [1] is Solute carrier family 2, facilitated glucose transporter member 1 (Homo sapiens) (UniProt P11166). As to the kind of experiment: ST_JUDE_LEISH: Cytotoxicity at 2uM final concentration against transgenic Leishmania Mexicana promastigotes LmGLUT1 that are glucose transport deficient and complemented with the human glucose transporter GLUT1. Activity is measured by DNA content using SYBR green in vitro.

In experiment [2] the target is Hexose transporter 1 (Plasmodium falciparum) (UniProt O97467). Description: ST_JUDE_LEISH: Cytotoxicity at 2uM final concentration against transgenic Leishmania Mexicana promastigotes LmPfHT that are glucose transport deficient and complemented with the Plasmodium falciparum hexose transporter. Activity is measured by DNA content using SYBR green in vitro.
The target in experiment [3] is Glucose transporter (Leishmania mexicana) (UniProt O61059). Description: ST_JUDE_LEISH: Cytotoxicity at 2uM final concentration against transgenic Leishmania Mexicana promastigotes LmGT2 that are glucose transport deficient and complemented with the L. Mexicana glucose transporter 2. Activity is measured by DNA content using SYBR green in vitro.

For orientation: inhibition means the relative decrease from the control value, in per cent.

Chain of Solute carrier family 2, facilitated glucose transporter member 1 (Homo sapiens) (P11166 whole entry): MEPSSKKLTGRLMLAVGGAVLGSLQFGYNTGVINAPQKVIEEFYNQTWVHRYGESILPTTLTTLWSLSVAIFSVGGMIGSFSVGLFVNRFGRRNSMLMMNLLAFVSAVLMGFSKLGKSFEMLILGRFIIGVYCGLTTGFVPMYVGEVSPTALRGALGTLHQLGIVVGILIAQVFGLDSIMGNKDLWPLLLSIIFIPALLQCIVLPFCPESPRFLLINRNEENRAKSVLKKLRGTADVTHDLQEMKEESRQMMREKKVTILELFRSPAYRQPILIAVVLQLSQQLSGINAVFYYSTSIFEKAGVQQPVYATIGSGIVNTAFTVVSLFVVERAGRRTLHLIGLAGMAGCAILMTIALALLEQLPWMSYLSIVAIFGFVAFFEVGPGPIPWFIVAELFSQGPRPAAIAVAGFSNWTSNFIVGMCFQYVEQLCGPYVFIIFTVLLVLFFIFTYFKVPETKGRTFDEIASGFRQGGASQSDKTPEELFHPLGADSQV

As for `O=C(NC1CCCCC1)N(Cc1cccc(-c2ccc(CNCc3ccc4c(c3)OCO4)cc2)c1)C1CCN(Cc2ccccc2)CC1`, the results for the inhibition in experiment [1], in experiment [2] and in experiment [3] were 8.67%, 5.99% and 3.16%, respectively.

As for `Fc1ccc(CNc2nc(-c3ccc(F)c(C(F)(F)F)c3)n(-c3cccc(C(F)(F)F)c3)n2)cc1`, the values for the inhibition in experiment [1], in experiment [2] and in experiment [3] were 4.39%, 5.8% and 3.42%, respectively.

In the case of `CCOc1cc2ncnc(Nc3ccc(OCc4ccccc4F)c(Cl)c3)c2cc1OCC`, the figures for the inhibition in experiment [1], in experiment [2] and in experiment [3] were -0.1%, 2.22% and 0.76%, respectively.

Consider `O=C(Nc1cccc(-c2cccc(-c3nc4cc(C(F)(F)F)ccc4[nH]3)c2)c1)c1cccnc1Cl`, for which the inhibition in experiment [1] is 0.15%; in experiment [2], 0.52%; in experiment [3] it was -2.92%.

Take `N=C(NCCCCC1CCCCC1)c1cccc(C(=N)NCCCCC2CCCCC2)n1`: the inhibition was 0.33% in experiment [1], 0.98% in experiment [2] and 0.14% in experiment [3].

For the compound `COc1ccc(CN(C)CCOc2ccc(NC(=O)c3cccc4c(=O)cc(-c5ccccc5)[nH]c34)cc2)cc1OC`, the inhibition in experiment [1] stood at 0.9%; in experiment [2], 0.96%; in experiment [3] it was 1.24%.

For `CN1CCN(CCCN(Cc2ccc(-c3cccc(CNCc4ccc5c(c4)OCO5)c3)cc2)C(=O)Nc2ccccc2)CC1`, the results for the inhibition in experiment [1], in experiment [2] and in experiment [3] were 4.2%, 4.92% and 4.03%, respectively.

For `COc1cc(F)c2ncc(Cl)c(CCN3CCC(NCc4ccc5c(c4)NC(=O)CS5)CC3)c2c1`, the inhibition in experiment [1] was 15.1%; in experiment [2], 18.3%; in experiment [3] it was 8.82%.

In the case of `Cc1nnsc1C(=O)Nc1ccc(-c2cccc(-c3nc4cc(C(F)(F)F)ccc4[nH]3)c2)cc1`, the inhibition in experiment [1] amounted to 0.51%; in experiment [2] it was 0.86%; in experiment [3], 4.55%.

As to `Cc1cccc2nc(-c3ccc(-c4cccc(CN5CC(C)OC(C)C5)c4)s3)[nH]c12` (stereo unspecified), the figures for the inhibition in experiment [1], in experiment [2] and in experiment [3] were 7.69%, 6.31% and 4.91%, respectively.

Consider `CCOc1ccc(C(=O)Nc2cc(Br)c3c(c2)CNCC3)cc1Br`, for which the inhibition in experiment [1] was found to be 11.7%; in experiment [2], 12.7%; in experiment [3] it was 6.15%.

As for `CCn1c(CN2CCC(C)CC2)nc2cc(NC(=O)c3cccs3)ccc21`, the results for the inhibition in experiment [1], in experiment [2] and in experiment [3] were 9.93%, 9.8% and 12.5%, respectively.

For the compound `c1cc(Nc2nc(-c3ccc(-c4csc(Nc5ccncc5)n4)cc3)cs2)ccn1`, the values for the inhibition in experiment [1], in experiment [2] and in experiment [3] were -1.93%, -1.56% and -1.05%, respectively.

`COc1ccc2nccc(CCN3CC(O)C(CNCc4ccc5c(n4)NC(=O)CS5)C3)c2n1` (stereo unspecified): the inhibition in experiment [1] turned out to be 3.43%; in experiment [2], 3.49%; in experiment [3] it was 4.07%.

On to `Cc1cccc2nc(-c3cccc(-c4cccc(NC(=O)c5ccc(=O)[nH]n5)c4)c3)[nH]c12`, for which the inhibition was determined as 5.27% in experiment [1], 1.34% in experiment [2] and 2.2% in experiment [3].

On to `Cc1ccc(-c2cccc3c(NC(=O)Nc4ccc5nccc(N6CCN(C)CC6)c5c4)cccc23)cn1`, for which the inhibition in experiment [1] stood at 0.51%; in experiment [2], 0.17%; in experiment [3], 7.64%.

Take `CC(C)CNC(=O)c1ccnc(-c2ccc(CNCCCc3ccccc3)cc2)c1`: the figures for the inhibition in experiment [1], in experiment [2] and in experiment [3] were 2.32%, 3.19% and 2.74%, respectively.

On to `c1ccc(Oc2cccc(Nc3ccnc4ccccc34)c2)cc1`, for which the inhibition in experiment [1] amounted to 8.44%; in experiment [2], 10.4%; in experiment [3], 3.97%.

As to `CCC(CC)n1c(COC)cc2c3c(N)nc(N)nc3ccc21`, the inhibition in experiment [1] was 33.6%; in experiment [2], 51.1%; in experiment [3], 37.3%.

Turning to `NOCCCOc1ccccc1`, the inhibition was 0.04% in experiment [1], -0.12% in experiment [2] and 0.73% in experiment [3].

For `Cc1cc(N(C)C2CCN(CC3CCCCC3)C2)nc(Nc2ccc(Br)cc2)n1` (stereo unspecified), the inhibition in experiment [1] was 2.84%; in experiment [2], 4.85%; in experiment [3], 2.06%.

As to `CC(C)n1c(CC2CCN(CC3CCN(C(=O)/C=C/c4ccc(Cl)c(Cl)c4)CC3)CC2)nc2ccccc21`, the inhibition in experiment [1] is -1.74%; in experiment [2], -2.38%; in experiment [3], -2.53%.

As to `O=C(C=Cc1ccc(Cl)c(Cl)c1)NCCCCCN1CCC(CCNC(=O)c2ccc3c(c2)OCO3)CC1`, the inhibition in experiment [1] stood at 5.94%; in experiment [2] it was 5.12%; in experiment [3] it was 5.57%.

With `COCCOC(=O)C(=O)c1c(-c2ccccc2)c(-c2ccc(OC)c(OC)c2)c2c3cc(OC)c(OC)cc3ccn12`, the inhibition in experiment [1] amounted to 4.89%; in experiment [2], 2.7%; in experiment [3], 1.72%.

As to `CC=CC1CCNC(C(O)c2ccnc3ccc(OC)cc23)C1` (stereo unspecified), the inhibition in experiment [1] came out at 2.16%; in experiment [2] it was 2.5%; in experiment [3] it was 2.9%.

Regarding `CCc1cc([C@H]2O[C@@H](n3cnc4c(NCC(c5ccccc5)c5ccccc5)nc(NCCNc5ccccn5)nc43)[C@H](O)[C@@H]2O)on1`, the values for the inhibition in experiment [1], in experiment [2] and in experiment [3] were -1.61%, -0.53% and -2.53%, respectively.

Regarding `CCOc1cc(Br)c(C(C)NC(=O)c2ccccc2)cc1OCC` (stereo unspecified), the values for the inhibition in experiment [1], in experiment [2] and in experiment [3] were 1.08%, 0.92% and 1.97%, respectively.

As for `O=S(=O)(Nc1cccc(CCN2CCCCC2CCN2CCCC2)c1)c1cccc2ccccc12` (stereo unspecified), the inhibition was 1.15% in experiment [1], 2.49% in experiment [2] and -0.21% in experiment [3].

Regarding `COc1ccc(Cl)cc1N1CCN(CCCNC(=O)c2ccc(-c3nc4cc(Cl)c(F)cc4[nH]3)s2)CC1`, the inhibition in experiment [1] is 6.45%; in experiment [2], 5.41%; in experiment [3], 2.06%.

On to `Cc1ccc2[nH]c(-c3ccccc3Nc3ccnc4cc(-c5nccs5)ccc34)nc2c1`, for which the inhibition in experiment [1] worked out at 1.04%; in experiment [2], 4.44%; in experiment [3], 1.35%.

For `COCCNCc1ncsc1-c1ccc2c(Nc3cc(O)c(Cl)cc3F)ccnc2c1`, the inhibition is 3.19% in experiment [1], 3.29% in experiment [2] and 1.41% in experiment [3].

As for `O=c1cc(NCCCCNCc2cccc(Br)c2)[nH]c2ccccc12`, the inhibition worked out at 5.23% in experiment [1], 5.07% in experiment [2] and 3.39% in experiment [3].

In the case of `C=CCOc1ccc(Cc2cnc(N)nc2N)cc1CCC`, the results for the inhibition in experiment [1], in experiment [2] and in experiment [3] were 3.94%, 4.62% and 1.19%, respectively.

For the compound `COc1ccc(NC(=O)CCNc2cc(C)nc(Nc3ccccc3)n2)cc1`, the inhibition in experiment [1] worked out at 5.84%; in experiment [2] it was 5.64%; in experiment [3], 5.8%.

`COc1ccc(O)c(C(=O)c2cc(C(=O)NCCc3ccccc3)c(=O)n(CCc3ccccc3)c2)c1`: the inhibition in experiment [1] was 4.48%; in experiment [2] it was 3.07%; in experiment [3], 5.64%.

Regarding `CCc1cc(N2CCN(c3ccccc3F)CC2)nc(SCc2ccc(C(=O)NC3CC3)o2)n1`, the inhibition in experiment [1] came out at 2.82%; in experiment [2] it was 1.67%; in experiment [3], 2.15%.

Turning to `CC[C@@]1(O)C(=O)OCc2c1cc1n(c2=O)Cc2c-1nc1cc3c(cc1c2CN1CCN(C)CC1)OCCO3`, the inhibition in experiment [1] was 7.46%; in experiment [2], 15%; in experiment [3], 3.83%.

For the compound `O=C(Nc1ccccc1)c1ccc(-c2cc3ccncc3cc2OC2CCNCC2)s1`, the inhibition is -3.12% in experiment [1], 3.86% in experiment [2] and -3.49% in experiment [3].

In the case of `COc1cc2nc(N3CCC(CNC(=O)c4cc(Br)c(Br)s4)CC3)nc(N)c2cc1OC`, the inhibition in experiment [1] was determined as 9.57%; in experiment [2], 9.82%; in experiment [3] it was 6.92%.

Regarding `COc1ccc(OCCON)cc1`, the inhibition in experiment [1] amounted to 7.35%; in experiment [2], 10.4%; in experiment [3], 8.87%.

Consider `Brc1cc2c(cc1C=NNc1nc(=Nc3ccccc3)[nH]c(=Nc3ccccc3)[nH]1)OCO2`, for which the values for the inhibition in experiment [1], in experiment [2] and in experiment [3] were 3.97%, 3.42% and -2.12%, respectively.

As for `Oc1ccccc1Nc1nc(NCc2ccco2)c2ccccc2n1`, the inhibition was 15.3% in experiment [1], 13.6% in experiment [2] and 4.56% in experiment [3].

Turning to `CCOC(=O)C(C(C)=O)C(c1ccccc1)C(C(C)=O)C(=O)OCC` (stereo unspecified), the values for the inhibition in experiment [1], in experiment [2] and in experiment [3] were 3.08%, 4.69% and 0.94%, respectively.

`O=C(/C=C/c1cccc(Cl)c1)Nc1ccc2nc(CN3CCCC3)ccc2c1`: the inhibition in experiment [1] worked out at 3.42%; in experiment [2] it was 5.45%; in experiment [3], 3.23%.

As to `COc1ccc(OCc2ccccn2)c(C2CCN(CCCCNC(=O)c3ccc(NC(=O)c4ccc(Cl)cc4)cc3)CC2)c1`, the inhibition in experiment [1] is 1.01%; in experiment [2], -4.32%; in experiment [3], -2.76%.

For `CC(C)(C)c1ccc(N2C(N)=NC(N)=NC2(C)C)cc1`, the values for the inhibition in experiment [1], in experiment [2] and in experiment [3] were -0.57%, 0.01% and 1.34%, respectively.

On to `C#CCOc1ccc2ccccc2c1CNCCCCCCNCc1c(OCC#C)ccc2ccccc12`, for which the inhibition in experiment [1] was 8.53%; in experiment [2], 2.21%; in experiment [3], 0.87%.

As to `O=C(Nc1cccc(C(F)(F)F)c1)c1ccc(S(=O)(=O)NCC2CCCN(CC3CCCCC3)C2)cc1` (stereo unspecified), the values for the inhibition in experiment [1], in experiment [2] and in experiment [3] were 1.23%, 0.41% and -0.91%, respectively.

As to `CCC(C)C#Cc1c(C)nc(N)nc1N` (stereo unspecified), the inhibition came to 0.18% in experiment [1], 0.61% in experiment [2] and 0.17% in experiment [3].

For the compound `CCCCc1ccc(C(=O)Nc2ccc3nc(N4CCN(CC)CC4)cc(C)c3c2)cc1`, the inhibition is -2.18% in experiment [1], -0.16% in experiment [2] and -1.24% in experiment [3].

Regarding `O=C(Nc1cccc(OC2CCN(Cc3ccsc3)CC2)c1)c1ccc(C(F)(F)F)cc1`, the results for the inhibition in experiment [1], in experiment [2] and in experiment [3] were 0.75%, -0.04% and -1.05%, respectively.

`O=C(/C=C/c1ccc(Cl)c(Cl)c1)NCCCCCN1CCC(NC(=O)Nc2ccc(C(F)(F)F)cc2)C1` (stereo unspecified): the inhibition is -0.17% in experiment [1], -0.88% in experiment [2] and -3.22% in experiment [3].

Values taken from ChEMBL document CHEMBL3433997, “St. Jude Leishmania screening dataset” (2016).
